TDP43 rescue = TDP-43 toxicity inhibition in yeast. TDP-43 expressing yeast growth rescue, BacTiter-Glo, 24 h. 410,000 tested, 1.8% active. Potency, µM (titrated, usually from 46.1 µM), most hits filed as activators; further: nearly all actives have a fitted effect of over 50% in size
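Yeast expressing TDP-43 (pregrown in raffinose, seeded at OD600=0.02 in galactose medium) exposed to compounds 24 hr at 30 deg C. Growth read by BacTiter-Glo luminescence; rescue of toxicity appears as increased signal.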
CCT chaperon mod = changes cytosolic chaperonin activity. purified chaperonin ATPase assay, HTRF ADP detection, 30 min. activity change, % (no concentration beside the values), hits read low. 360,000 tested, 0.3% active. AID 651819; in the data active means activity change below about -30%
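First, chaperonin was dispensed at 40 nM or 20 nM final depending on batch activity. Next, compounds were pinned at 76 uM and ATP added at 10 uM. After 30 min at 37 °C, ADP detection reagents ran 30 min at ambient temperature.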
Abeta yeast res = A-beta toxicity reversal in yeast; yeast expressing A-beta42, growth rescue, OD600, 48 h; response scale: 0% DMSO, 100% iron-clioquinol control; Potency, µM (titrated, usually from 46.1 µM), hits mostly activators; 410,000 tested, 0.063% active; further: nearly all actives have a fitted effect of over 55% in size
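Yeast A-beta toxicity model in growth medium with pinned compounds, 48 h at 30 C; growth read as absorbance at 600 nm. Normalized to FeCl3/clioquinol equimolar mix (positive) and DMSO (negative).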
aSyn rescue = inhibitors of alpha-synuclein toxicity in yeast. Yeast expressing alpha-synuclein, growth rescue, BacTiter-Glo, 24 h. Potency, µM (series often up to 46.1 µM), actives largely listed as activators. 370,000 tested, 0.14% active; further: nearly all actives have a fitted effect of over 65% in size
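Galactose-induced alpha-syn yeast (OD600=0.02, raffinose-pregrown) + pinned cpd, 24 hr, 30 deg C; growth by BacTiter-Glo luminescence. Growth restoration scores as activation.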
FUS suppressor = rescues growth of FUS-expressing yeast | S. cerevisiae FUS-expressing, growth rescue, OD600, 24 h | Potency, µM (series often up to 76.6 µM), hits mostly activators | 390,000 tested, 0.24% active | AID 1347120; further: nearly all actives have a fitted effect of over 55% in size
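Absorbance at 600 nm, taken 24hr after compound addition, measured rescue of FUS-yeast growth at 30C. Induction used 2% galactose with seeding at OD 0.005. Controls: CP55940 from 92uM final, DMSO only.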
Mm-Cpn inhibitor = blocks the Methanococcus maripaludis chaperonin Mm-Cpn; purified Mm-Cpn ATPase, ADP Transcreener TR-FRET; Potency, µM (series often up to 76.9 µM), usual class: inhibitors; 330,000 tested, 0.031% active; AID 504842; further: nearly all actives have a fitted effect of over 80% in size
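ATPase read-out: TR-FRET ADP immunoassay (anti-ADP Eu cryptate vs ADP-d2), ex 320 nm, em 590/665 nm; signal drops as ADP forms. Enzyme 25 nM, ATP 10 uM, 30 min at 37°C after 10 min compound preincubation.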
Numbers stand for hits; 0 = inactive; ? = inconclusive; - = not tested or not shown; [ ] = another dose, or the depositor's remark. Hits are enriched below; roughly 2.3% of the tested compounds scored in any of these assays. Unless noted, the call rests on the fitted dose curve; in most records, active means well fitted curve in the direction sought with a large enough effect; inconclusive means small, poorly fitted or top-dose-only effect, or another doubt; inactive means no such curve, though single readings can be large; an effect the other way counts as inactive or inconclusive.

SMILES | TDP43 rescue | CCT chaperon mod | Abeta yeast res | aSyn rescue | FUS suppressor | Mm-Cpn inhibitor
O=C(/C=C/c1cccc(Cl)c1)Nn1c(-c2cccs2)nc2ccccc2c1=O | 10µM | 0 | 0 | 0 | 0 | 0
COC(=O)[C@]12CCCCC=C1N(Cc1ccc(OC)cc1)C(=O)[C@@H]2CC(=O)NCCCN1CCCC1=O | - | - | - | - | 0 | -
Oc1ccccc1/C=N/Nc1nccnc1Cl | ? | 0 | ? | 14.1µM | 0 | 0
Cc1nc2cc(-c3ccccc3)sc2c(=O)n1N | 0 | -31 | 0 | 0 | 0 | 0
O=c1cnn([C@@H]2O[C@H](CO)[C@@H](O)[C@H]2O)c(=O)[nH]1 | 0 | 0 | ? | 5.6µM | 0 | 0[15.4 µM]
COc1ccc(CNC(=O)C[C@H]2C[C@H](C(=O)N3CCOCC3)[C@@]3(C)c4[nH]c5ccc(Cl)cc5c4CCN3C2=O)cc1OC | 0 | 0 | 0 | 0 | 0 | 0
Cc1cccc(-c2cc3nc4c(c(N5CCOCC5)n3n2)CCCC4)c1 | ? | 0 | 0 | 0 | 0 | 0
O=C(O)c1ccc(-n2ncc(Cl)c(Cl)c2=O)cc1 | 0 | 0 | 0 | 0 | 0 | -
O=C1c2ccccc2C(=O)c2c1cccc2-n1nnc2ccccc21 | 0 | 0 | 0 | 0 | 0 | 0
CC(C)C(=O)NC(c1cccc([N+](=O)[O-])c1)c1ccc2cccnc2c1O (stereo not given) | 35µM | 0 | 0 | 0 | 0 | 0
COc1ccc(O)c(C(=O)c2cnn(-c3ccccc3)c2)c1 | 0 | 0 | 0 | 0 | 0 | 0
c1ccc(-c2nn3c(C4CCCCC4)nnc3s2)nc1 | 0 | 0 | 0 | 0 | 0 | 0
O=C(CCc1ccccc1)NNc1cc(N2CCCCC2)nc(N2CCCCC2)n1 | 3.2µM | 0 | 0 | 0 | 0 | 0
COc1ccc(-c2cc3c(c4c2ccn4C)C2CCC3C2)cc1 (stereo not given) | 35µM | 0 | 0 | 0 | 0 | -
O=c1c2ccccc2sc2nc(C3CCCCC3)n(Cc3ccco3)c(=O)c12 | 0 | 0 | 0 | 0 | 0 | 0
Cc1oc(-c2ccccc2F)nc1CS(=O)(=O)CC(=O)N1CCN(c2ccccc2)CC1 | 0 | 0 | 0 | 0 | 0 | 0
Cc1nn(C(=O)CNS(=O)(=O)c2ccccc2)c(C)c1Sc1ccc(Cl)cc1 | 16µM | 0 | 0 | 0 | - | 0
COc1ccc(C#Cc2cnc(Cl)c3cncnc23)cc1OC | - | - | - | 0 | - | -
CC(C)(C)n1nc2c(c1NC(=O)c1ccc(S(=O)(=O)N3CCCC3)cc1)CSC2 | 0 | 0 | 0 | 0 | 16µM | -
Nc1ccc(C(Cc2ccnc3ccccc23)Cc2ccnc3ccccc23)cc1 | - | - | - | 0 | - | -
CC(C)Oc1ccc(C(=O)N(Cc2ccc(N(C)C)cc2)Cc2ccco2)cc1 | 0 | - | 0 | - | ? | -
CC(c1ccccc1)n1c(CO)nc2ccccc21 (stereo not given) | 0 | 0 | 0 | 0 | 0 | 0
COC(=O)c1c(C)oc2ccc(N(C(=O)c3ccncc3)S(=O)(=O)c3ccc(OC)cc3)cc12 | ? | - | 0 | - | 0 | -
CCNC(=O)CN(c1ccc(Cl)cc1)S(=O)(=O)c1ccccc1 | 11µM | 0 | 0 | 0 | 0 | 0
CN(C)c1ccc(/C=C2\C=Cc3ccccc32)cc1[N+](=O)[O-] | - | - | - | 0 | - | -
SMILES | TDP43 rescue | CCT chaperon mod | Abeta yeast res | aSyn rescue | FUS suppressor | Mm-Cpn inhibitor
S=C(CN1CCCC1=S)N1CCOCC1 | 0 | 0 | 0 | 0 | 0 | -
O=C1C(=Cc2ccccn2)CCc2ccccc21 | 18µM | 0 | 0 | 0 | 0 | -
O=C(NCCc1csc(-c2ccc(F)cc2)n1)c1cccs1 | 11µM | - | 0 | - | 0 | -
COC(=O)c1ccccc1NC(=O)CCc1ccccc1 | 10µM | 0 | 0 | 0 | 0 | 0
O=C(CSc1nccn1-c1cccc(Cl)c1)Nc1cccc(C(F)(F)F)c1 | 20µM | - | ? | - | 0 | -
COc1ccc(-c2nc3scc(CCNS(=O)(=O)c4c(C)cc(C)cc4C)n3n2)cc1OC | 22µM | - | 0 | - | 0 | -
COc1ccc(NC(=O)C(C2CC2)n2c(=O)c(-c3ccccc3)nc3ccccc32)cc1 (stereo not given) | 20µM | - | 0 | 0 | 0 | -
CCCCOc1ccc(C(=O)NCCc2csc(-c3cccc(F)c3)n2)cc1 | 0 | - | 0 | - | 0 | -
COc1ccc(S(=O)(=O)NCCc2csc3nc(-c4ccc(OC)c(OC)c4)nn23)cc1C | 0 | - | 0 | - | 0 | -
